Screening results (PubChem BioAssay)
This is a sample that favours compounds with a hit; in the whole collection about 1.3% have one here.
TrxR1 substrate: substrates of rat thioredoxin reductase 1 | Potency, µM (top dose mostly 114 µM), inactives show at the top dose activity change, negative = substrate turnover | 0.01% of 390,000 active | O89049 | purified TrxR1 substrate turnover, NADPH consumption readout; further: nearly all actives have a fitted effect of over 50% in size
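Rat TrxR1, dispensed at 90 nM, was prereduced with 400 uM NADPH (final) for 5 min at ~22 deg C, then incubated with compound 15 min before 400 uM selenite. A first-read NADPH fluorescence drop versus no-compound background flagged substrates.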
rTrxR1 inhibitor: inhibitors of rat thioredoxin reductase 1; Potency, µM (highest dose often 114 µM), for inactives: at the top dose activity change, negative = inhibition, actives largely listed as inhibitors; O89049; 1% of 390,000 active; recombinant rTrxR1, NADPH fluorescence consumption, selenite substrate; further: nearly all actives have a fitted effect of over 65% in size
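Rat TrxR1 (90 nM in the dispensed reagent) was pre-reduced with 400 uM NADPH for 5 min at room temperature, then incubated with compound for 15 min. After 400 uM selenite was added, NADPH fluorescence (Ex 340/Em 450 nm) was followed for 8 min.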
PKM2 act: increases activity of human pyruvate kinase M2. P14618. purified PKM2, Kinase-Glo ATP luminescence, activation; response scale: 0% is enzyme alone, no compound. Potency, µM (series often up to 57.5 µM), for the others: top-dose activation, most hits filed as activators. 0.34% of 260,000 active. AID 1631; further: nearly all actives have a fitted effect of over 55% in size
Target sequence (P14618 whole entry, looked up): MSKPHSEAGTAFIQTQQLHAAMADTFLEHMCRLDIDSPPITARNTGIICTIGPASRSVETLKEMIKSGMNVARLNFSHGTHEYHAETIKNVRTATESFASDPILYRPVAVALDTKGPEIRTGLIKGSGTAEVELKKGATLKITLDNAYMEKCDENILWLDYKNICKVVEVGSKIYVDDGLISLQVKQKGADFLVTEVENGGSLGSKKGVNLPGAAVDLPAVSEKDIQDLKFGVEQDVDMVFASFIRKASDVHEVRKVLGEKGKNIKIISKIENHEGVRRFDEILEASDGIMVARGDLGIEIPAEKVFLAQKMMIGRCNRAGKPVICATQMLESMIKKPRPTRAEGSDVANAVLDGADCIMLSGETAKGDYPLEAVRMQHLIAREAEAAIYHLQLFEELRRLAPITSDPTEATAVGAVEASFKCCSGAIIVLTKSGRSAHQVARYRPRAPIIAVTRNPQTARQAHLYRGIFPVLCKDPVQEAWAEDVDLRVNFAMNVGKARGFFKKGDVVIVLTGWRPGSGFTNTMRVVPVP
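Kinase-Glo luminescence reports ATP generated from ADP (0.1 mM) and PEP (0.5 mM) by purified hPK-M2 after 1 h at room temperature, pH 7.2 imidazole buffer; intermediate enzyme activity allows detecting inhibitors and activators.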
mIDH1 inhibitor: human IDH1 R132H inhibition; O75874; IDH1-R132H enzyme, NADPH consumption, diaphorase/resazurin fluorescence; Potency, µM (series often up to 76.6 µM), without a hit: at the highest dose activity change, negative = inhibition, usual class: inhibitors; 0.093% of 390,000 active; further: nearly all actives have a fitted effect of over 65% in size
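IDH1-R132H (0.5 ug/mL) preincubated 30 min with compound, then NADPH (0.016 mM) and alpha-KG (2 mM) added; 80 min at RT, pH 7.5. Remaining NADPH coupled via diaphorase/resazurin to fluorescence (540/590 nm); concentration-response curves normalized to no-enzyme control.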
GALK inh: inhibitors of human galactokinase. AID 1868. P51570. Purified GALK, Kinase-Glo residual ATP luminescence. 0.007% of 270,000 active. Potency, µM (highest dose often 57.5 µM), without a hit: at the top dose activity change, negative = inhibition, usual class: inhibitors
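Quantitative HTS: GALK 5 nM, ATP 35 uM, galactose 100 uM, 1 h room temperature, then luciferase-based ATP detection.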
Apoferritin bind: binds horse apoferritin like a general anesthetic. AID 485281. apoferritin/1-aminoanthracene competitive binding, fluorescence. Potency, µM (top dose mostly 77.5 µM), for inactives: at the highest dose activity change, negative = displacement, hits mostly inhibitors. 0.074% of 350,000 active; further: nearly all actives have a fitted effect of over 20% in size
Target sequence (P02791 2-175 limits assumed): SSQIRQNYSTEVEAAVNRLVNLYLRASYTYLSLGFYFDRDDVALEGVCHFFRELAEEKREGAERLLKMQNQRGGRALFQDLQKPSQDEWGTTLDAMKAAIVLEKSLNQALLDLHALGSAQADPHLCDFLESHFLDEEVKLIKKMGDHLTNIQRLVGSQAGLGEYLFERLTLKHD
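In PBS, apoferritin at 10 uM is loaded with 1-AMA from a 50% saturated solution. After 10 min of compound exposure at ambient temperature, reduced 535 nm fluorescence indicates probe displacement.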
An asterisk follows results filed as active; [ ] = another dose, or the depositor's remark. The call rests on the fitted dose curve; in most records, active means well fitted curve in the direction sought with a large enough effect; inconclusive means small, poorly fitted or top-dose-only effect, or another doubt; inactive means no such curve, though single readings can be large; an effect the other way counts as inactive or inconclusive. On the % scale 0 is the no-effect control and ±100 the full control effect; potency means the concentration at half of the fitted maximal effect.

Screening CC1(C)CC(=O)C2=C(C1)OC(N)=C(C#N)C2C#Cc1ccccc1 (configuration not stated) returned TrxR1 substrate -3%, rTrxR1 inhibitor 2.5µM*, PKM2 act inconclusive, mIDH1 inhibitor 0%, GALK inh 3% and Apoferritin bind -14%.
`CSc1oc(-c2ccc(F)cc2)nc1S(=O)(=O)c1ccccc1` gave TrxR1 substrate -4%, rTrxR1 inhibitor 13%, PKM2 act 5%, mIDH1 inhibitor 2%, GALK inh 1% and Apoferritin bind 1%.
`NS(=O)(=O)c1cccc(NC(=S)NC(=O)C23CC4CC(CC(C4)C2)C3)c1` gave TrxR1 substrate -10%, rTrxR1 inhibitor 40µM*, PKM2 act -4%, mIDH1 inhibitor 6%, GALK inh -2% and Apoferritin bind inconclusive.
Screening COC(=O)COc1ccc(C2Nc3c(Cl)ccc(C(=O)O)c3C3C=CCC32)cc1 (configuration not stated) returned TrxR1 substrate 11%, rTrxR1 inhibitor 13µM*, PKM2 act inconclusive, mIDH1 inhibitor -2%, GALK inh -3% and Apoferritin bind -13%.
For COCCN(CCOC)c1nc(C)nc2c1nc(-c1ccccc1)n2CCCN1CCCCC1C (configuration not stated) the results were PKM2 act -1% and Apoferritin bind -12%.
For CCOC(=O)NC1(NC2CCCCC2)Oc2ccccc2O1 the results were TrxR1 substrate 1%[57.1 µM], rTrxR1 inhibitor 32µM*, PKM2 act 4%, mIDH1 inhibitor -5%, GALK inh -1% and Apoferritin bind inconclusive.
`CC(c1ccccc1)C1CC(=O)N(CC(=O)O)C1=O` (configuration not stated) gave TrxR1 substrate 8%, rTrxR1 inhibitor 15%, PKM2 act -2%, mIDH1 inhibitor 5%, GALK inh 2% and Apoferritin bind 3%.
For C(=C\c1nccc2ccccc12)/c1ccc(N2CCOCC2)cc1 the results were TrxR1 substrate -2% and rTrxR1 inhibitor 1%.
Screening CN(C)C(=O)c1ccc(NC(=O)c2cc(-c3ccco3)nc3ccccc23)cc1 returned TrxR1 substrate 30%, rTrxR1 inhibitor 40µM*, PKM2 act 5%, mIDH1 inhibitor 8%, GALK inh -1% and Apoferritin bind -12%.
CCn1cc([N+](=O)[O-])c(C(=O)N2N=C(c3ccc(O)c(OC)c3)CC2c2ccccc2O)n1 (configuration not stated) was read as TrxR1 substrate -1%[57.1 µM], rTrxR1 inhibitor 0%[57.1 µM], PKM2 act 18µM*, mIDH1 inhibitor -8% and Apoferritin bind -8%.
Screening O=C(CSC1=Nc2ccccc2C2=NC(CCC(=O)NC3CCCCC3)C(=O)N12)Nc1cccc(Cl)c1 (configuration not stated) returned TrxR1 substrate -3%, rTrxR1 inhibitor -4%, mIDH1 inhibitor 0% and Apoferritin bind inconclusive.
Screening Cc1ccc(C)c2c1c1ccccc1n2C returned TrxR1 substrate 6%[57.1 µM], rTrxR1 inhibitor 14%[57.1 µM], PKM2 act -4%, mIDH1 inhibitor 1%, GALK inh 1% and Apoferritin bind -9%.
Screening Cn1nnnc1SCCNCc1ccc(OCc2ccc(Cl)cc2)cc1 returned TrxR1 substrate 0%, rTrxR1 inhibitor 9%, mIDH1 inhibitor 7% and Apoferritin bind 28µM*.
`Cc1ccc2c(c1)C(c1ccc(F)cc1)N(C(=O)c1ccc(S(=O)(=O)N3CCCCC3)cc1)CC(=O)N2` (configuration not stated) gave TrxR1 substrate 1%, rTrxR1 inhibitor 5%, mIDH1 inhibitor 0% and Apoferritin bind -19%.
Screening COc1ccccc1/C=C/c1ccnc2ccccc12 returned TrxR1 substrate 4% and rTrxR1 inhibitor -10%[0.0914 µM].
For CCOC(=O)/C(C)=N/Nc1nc(-c2ccc(NC(C)=O)cc2)cs1 the results were TrxR1 substrate -15%, rTrxR1 inhibitor 56µM*, PKM2 act -8%, mIDH1 inhibitor 0%, GALK inh 1% and Apoferritin bind -6%.
For CCCCN(CCC(=O)O)c1ccc(/C=C/c2ccnc3ccccc23)cc1 the results were TrxR1 substrate 1% and rTrxR1 inhibitor -1%.
CC(=O)Nc1ccc(S(=O)(=O)Nc2nnc(C(C)(C)C)s2)cc1 was read as TrxR1 substrate 7%, rTrxR1 inhibitor 2%, PKM2 act 16µM*, mIDH1 inhibitor -7%, GALK inh -1% and Apoferritin bind -1%.
Screening COc1ccc(-c2nc(NC(=O)c3[nH]c(C)c(C(C)=O)c3C)sc2C)cc1 returned TrxR1 substrate 11%[57.1 µM], rTrxR1 inhibitor 24%[57.1 µM], PKM2 act 7.9µM*, mIDH1 inhibitor 3%, GALK inh -4% and Apoferritin bind -8%.
For CC(=O)c1cn(CCOc2cc(C)ccc2C)c2ccccc12 the results were TrxR1 substrate 5%, rTrxR1 inhibitor 14%, PKM2 act -2%, mIDH1 inhibitor 5%, GALK inh 0% and Apoferritin bind -9%.
For COc1ccccc1NCC(=O)c1ccc(Cl)cc1 the results were TrxR1 substrate 5%[57.1 µM], rTrxR1 inhibitor 14%[57.1 µM], mIDH1 inhibitor 46µM*, GALK inh -2% and Apoferritin bind inconclusive.
O=C(O)c1cc(-c2ccco2)nn1-c1ccc(Cl)cc1 was read as TrxR1 substrate 11%, rTrxR1 inhibitor inconclusive, PKM2 act -20%, mIDH1 inhibitor 8%, GALK inh 1% and Apoferritin bind -9%.
Screening O=C(Nc1ccc2nc3n(c(=O)c2c1)CCCCC3)c1c(F)ccc([N+](=O)[O-])c1F returned TrxR1 substrate -5%, rTrxR1 inhibitor 50µM*, mIDH1 inhibitor -16%, GALK inh 0% and Apoferritin bind -11%.
Screening CCN1C(=O)CC(Sc2ccccc2C(=O)O)C1=O (configuration not stated) returned TrxR1 substrate 7%, rTrxR1 inhibitor -4%, PKM2 act 5%, mIDH1 inhibitor 5%, GALK inh 0% and Apoferritin bind -7%.
`O=C(O)CCc1c2ccc(=O)c(O)c-2oc2c(O)c(O)ccc12` gave TrxR1 substrate -5% and rTrxR1 inhibitor 56µM*.
COc1ccc(NC(=O)c2cc(-c3ccco3)nc3ccccc23)cn1 was read as TrxR1 substrate 12%, rTrxR1 inhibitor 18µM* and mIDH1 inhibitor 0%.
Screening Cc1ccc(/C=C/C(=O)OCC(=O)NCc2cccs2)o1 returned TrxR1 substrate -11%, rTrxR1 inhibitor 56µM* and mIDH1 inhibitor 2%.
